In PubChem BioAssay (NCI):
About 83,000 compounds went through this panel and 20% of them were active in at least one assay; those are over-represented in the sample as a whole.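 Each cell line was grown in a 96-well plate and treated with one concentration of compound for 48 hours. Values below 10 were considered active.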 A number with no mark means an inactive call. Calls of active or inactive are those of the source.

Experiments:
Experiment in all cases: NCI-60 one-dose screen, 48 h (100 = growth as untreated, 0 = no growth, -100 = all killed)
Conditions in all cases: 10 µM unless noted
[1] = system: SR leukemia
[2] = system: RPMI-8226 leukemia
[3] = system: OVCAR-8 ovarian
[4] = system: OVCAR-5 ovarian
[5] = system: OVCAR-4 ovarian
[6] = system: SK-OV-3 ovarian
[7] = system: IGROV1 ovarian
[8] = system: OVCAR-3 ovarian
[9] = system: HS 578T breast
[10] = system: NCI/ADR-RES ovarian
[11] = system: T-47D breast
[12] = system: BT-549 breast
[13] = system: MDA-MB-435 melanoma
[14] = system: SW-620 colon
[15] = system: MCF7 breast
[16] = system: HCT-116 colon
[17] = system: KM12 colon
[18] = system: HCC-2998 colon

Structure (SMILES)	growth [1]	growth [2]	growth [3]	growth [4]	growth [5]	growth [6] [%]	growth [7]	growth [8]	growth [9]	growth [10]	growth [11]	growth [12]	growth [13]	growth [14]	growth [15]	growth [16]	growth [17]	growth [18]
CCOC(=O)c1ccc2c(c1)[n+](=O)c(C(C)=O)c(C(F)(F)F)n2[O-]	-59.2% (active)	8.56% (active)	-42.6% (active)	-1.19% (active)	-5.96% (active)	24.8	-81.1% (active)	-84.7% (active)	-23.9% (active)	6.85% (active)	-26.1% (active)	-44.9% (active)	2.85% (active)	-0.801% (active)	-6.41% (active)	-38.9% (active)	-85.5% (active)	–
CCc1ccc(Cc2cnc(NC(=O)c3cc(C)oc3C)s2)cc1	19.5%	51%	52.9%	55.2%	54.7%	52.8	43%	16.7%	23.6%	34.1%	34.4%	44.8%	-21.5% (active)	18.3%	16.5%	20.4%	22%	58.3%
CCOC(=O)c1cnc2sc(-c3ccc(OC)cc3)nc2c1Cl	96.8%	93.1%	112%	118%	86.9%	121	102%	108%	89.3%	90%	97.2%	107%	87.7%	114%	88%	87.8%	90.7%	114%
COC(=O)c1cc(-c2ccc(OC)c(OC)c2)[nH]c1N/N=C/c1c(Cl)cccc1Cl	12.1%	24.1%	41.1%	49.4%	69.3%	42.2	42.4%	-19.2% (active)	14.3%	26.8%	40.9%	37.7%	-18.3% (active)	21.3%	14.6%	14.5%	28.7%	–
CCOC(=O)CSc1nc2sc3c(c2c(=O)n1-c1ccccc1)CCCCC3	103%	105%	103%	103%	116%	100	106%	93.5%	103%	108%	94.4%	110%	107%	98.1%	94.5%	97.3%	104%	–
C(=N\Nc1nnc2n1N=C(c1ccccc1)CS2)/c1ccc(OCc2ccccc2)cc1	93.4%	86.6%	102%	114%	120%	109	99.6%	113%	112%	96.6%	84.5%	103%	99.8%	113%	82.9%	100%	102%	120%
COc1ccc(S(=O)(=O)NC2c3ccccc3CC2O)cc1OC (stereo not given)	100%	104%	107%	104%	117%	115	106%	112%	98.8%	105%	105%	112%	105%	100%	97.3%	104%	101%	–
O=C(Nc1ncc(Cc2ccccc2)s1)c1ccc2c(c1)OCCO2	5.84% (active)	14.6%	19%	28.5%	46.3%	25	23.4%	-11.3% (active)	25.1%	7.95% (active)	36%	36.1%	-4.27% (active)	35.2%	10.8%	9.23% (active)	9.34% (active)	13.3%
O=c1[nH]c(CN2CCN(c3ccccc3)CC2)nc2c(Br)cc(Br)cc12	3.49% (active)	96.6%	104%	95.3%	105%	96.4	29.4%	103%	91.7%	104%	103%	123%	108%	102%	110%	107%	105%	–
Clc1ccc2c(NCCCn3cnc4c(N5CCCC5)nc(Cl)nc43)ccnc2c1	84.2%	115%	103%	101%	100%	88.2	89%	101%	104%	93.3%	85.6%	97.7%	101%	103%	91.9%	93.4%	98.1%	108%
O=C1c2ccccc2-c2c1c1ccncc1c(=O)n2CCCn1ccnc1	-16.2% (active)	34.1%	32.9%	88.5%	72.7%	73.6	44.9%	67.1%	60.8%	53.6%	23.6%	46.7%	86.3%	18.7%	9.35% (active)	5.31% (active)	32.8%	73.9%
CCN(CC)CCCC(Nc1c2ccc(Cl)cc2nc2ccc(OC)cc12)c1ccncc1 (stereo not given)	-6.47% (active)	74.3%	58.4%	96.6%	68.5%	97.6	75.7%	95.6%	97.5%	81.4%	113%	94.6%	93%	61.9%	61.2%	60.8%	69.1%	–
NC(=O)[C@@H]1Cc2ccccc2CN1C(=O)c1ccc2c(c1)Cc1ccccc1-2	92.6%	60.1%	75.1%	98.8%	84.9%	108	90.2%	85.7%	93.8%	62.8%	57.2%	63.1%	77.7%	110%	70.8%	81.1%	88.6%	–
CC(C)(C)CC(C)(C)Nc1c(-c2c(O)c3ccccc3oc2=O)nc2sccn12	111%	97.7%	91%	97.5%	111%	87.2	93.2%	109%	96.3%	98.3%	84.8%	111%	104%	96.9%	91.7%	98.2%	107%	–
Cn1ccnc1C(=O)/C=C/c1ccc(CC(=O)Nc2cc(F)c(F)c(F)c2)cc1	12.1%	4.01% (active)	-3.42% (active)	17.9%	41.7%	85.2	29%	-33.9% (active)	13%	-29.8% (active)	29.2%	16.3%	19.2%	9% (active)	10.7%	5.93% (active)	9.05% (active)	4.93% (active)
NCCNc1ccc([N+](=O)[O-])cc1	100%	93%	113%	115%	112%	109	111%	134%	106%	116%	106%	103%	113%	112%	101%	98.8%	115%	115%
CC(=O)c1ccc(Nc2nccc(-c3ccc(Cl)cc3)n2)cc1	58.3%	93.6%	91.7%	91.6%	105%	108	103%	109%	95%	96.1%	80.2%	100%	104%	92.6%	76.8%	62.9%	94.7%	114%
C=C(C)[C@@H]1CC[C@]2(C#N)CC[C@]3(C)[C@H](CC[C@@H]4[C@@]5(C)CCCNC(C)(C)[C@@H]5CC[C@]43C)[C@@H]12	-26% (active)	-18.6% (active)	82.7%	88.6%	72.4%	118	46.4%	70.1%	91.8%	88.3%	78.8%	96.1%	44.2%	2.83% (active)	20%	41.6%	41%	–
